Bioassay records: PubChem, National Center for Advancing Translational Sciences (NCATS)
HPGD block: blocks human HPGD enzyme activity | purified HPGD, NADH fluorescence kinetic, PGE2 substrate | Potency, µM, without a hit: at the highest dose activity change, negative = inhibition, actives largely listed as inhibitors | P15428 | actives 4.3% (n = 150,000) | AID 894; also: potency is read from the fitted curve at half-maximal effect
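NADH formation kinetics: reaction with 30 uM PGE2 and 1 mM NAD+ (final), 20 nM enzyme, Tris-HCl pH 8 with Tween 20, after 15 min compound preincubation at room temperature. Fluorescence change, last versus first of five reads.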
PNC inhibitor: blocks assembly of the perinucleolar compartment. PC3M PTB-GFP, PNC prevalence imaging, 16 h; stronger effect = lower value. activity change (PNC), negative = inhibition, % at 10 µM. actives 3.1% (n = 140,000);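 active = readout at or below -70, meaning at least 70% loss of cells showing the perinucleolar compartment, a nuclear body marking cancer cells; inconclusive = readout between -30 and a set limit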;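 also: plate controls were DMSO wells for no effect and camptothecin positive control wells for full effect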
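Read-out is percentage of cells bearing a perinucleolar compartment, from automated 20x imaging of fixed, Hoechst-stained PC3M PTB-GFP cells. Cells were seeded 4 h, then exposed 16 h to compound (23 nl of library stock) in duplicate plates.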
ALDH1A1 block: ALDH1A1 (human) enzyme inhibition; P00352; Purified ALDH1A1, NADH fluorescence, propionaldehyde substrate; Potency, µM (top dose mostly 75.3 µM), without a hit: top-dose activity, negative = inhibition, hits mostly inhibitors; actives 7.3% (n = 220,000); AID 1030;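 also: potency is read from the fitted curve at half-maximal effect; plate controls were no enzyme wells and a reference inhibitor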
Target sequence (P00352 whole entry, looked up): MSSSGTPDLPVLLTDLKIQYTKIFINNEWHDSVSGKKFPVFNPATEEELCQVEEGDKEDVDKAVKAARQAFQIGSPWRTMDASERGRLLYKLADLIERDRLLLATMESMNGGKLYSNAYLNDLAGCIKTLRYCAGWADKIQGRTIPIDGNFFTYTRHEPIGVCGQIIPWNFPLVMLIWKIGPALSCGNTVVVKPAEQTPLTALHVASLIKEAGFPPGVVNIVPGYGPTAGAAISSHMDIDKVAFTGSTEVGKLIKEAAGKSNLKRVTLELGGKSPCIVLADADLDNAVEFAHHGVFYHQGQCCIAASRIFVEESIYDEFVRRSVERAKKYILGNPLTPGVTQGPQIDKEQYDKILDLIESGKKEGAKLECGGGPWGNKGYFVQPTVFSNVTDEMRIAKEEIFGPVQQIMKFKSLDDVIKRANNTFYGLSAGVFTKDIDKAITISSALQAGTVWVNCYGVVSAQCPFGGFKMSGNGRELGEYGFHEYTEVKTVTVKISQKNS
* marks the source's active call; other numbers are inactive results; u = inconclusive; x = no result shown; [ ] = another dose, or the depositor's remark. Compounds with a hit are over-represented: about 11% of the library has one in this group of screens. Unless noted, calls follow the shape of the dose curve; as a rule, active = well fitted inhibition curve with a large enough effect (not every such curve was filed as active); inconclusive = small, poorly fitted or top-dose-only effect, or another doubt; inactive = no such curve, though single readings can be large or run the other way. Unless noted, % is scaled to controls: 0 for no effect and ±100 for the full control effect.

SMILES	HPGD block	PNC inhibitor	ALDH1A1 block
COC(=O)c1ccccc1NC(=O)C1CC=CCC1C(=O)O (configuration not stated)	-16%	-26	-14%
COc1ccc(C(=O)N2CCC[C@@]3(CCN(C)C3)C2)cc1	-12%	x	-8%
COc1ccc(C2C(C(=O)N3CCN(c4ccccc4F)CC3)c3ccccc3C(=O)N2C)cc1 (configuration not stated)	-7%	-25	0.89µM*
Cc1ccc(S(=O)(=O)N2CCCC(C(=O)NCCC(C)C)C2)cc1 (configuration not stated)	x	x	10%
O=C(O)C1CC=CCC1C(=O)Nc1ccc(Oc2ccc(Cl)cc2)cc1 (configuration not stated)	-11%	u	1.4µM*
CN(C)S(=O)(=O)c1ccc(NC(=O)COC(=O)C2CC3CCCC(C2)C3=O)cc1 (configuration not stated)	x	x	-4%
CCN(CC)c1ccc(C=C(c2nnnn2-c2ccc(C)cc2)c2nnnn2-c2ccc(C)cc2)cc1	-7%	-13	u
O=C(CSc1nc2ccccc2c(=O)n1-c1ccccc1F)Nc1ccc2c(c1)CCC2	-7%	-4	-13%
COc1ccc(NC(=S)NC(=O)/C=C/c2ccco2)cc1	x	x	7.1µM*
CC(=O)c1nn(-c2cccc(Br)c2)cc1C(=O)c1ccc(Cl)cc1	-4%	26	0%
O=C(Nc1ccc(NC(=O)C2CC2)cn1)c1ccccc1Cl	-12%	-112*	3%
CCN(CC)c1ncnc2c1cnn2Cc1ccc(Cl)cc1	x	x	5%
O=C(CN1CCC(C(=O)c2ccc(Cl)cc2)CC1)Nc1ccc2c(c1)OCCO2	-10%	u	-8%
CC1=NN(Cc2ccccc2)C(=O)/C1=C\c1ccc(N(C)C)cc1	-6%	7	14µM*
CCCCN(C)CCCNC(=O)/C=C1\Sc2ccccc2NC1=O	x	x	5%
CN(C)S(=O)(=O)c1ccc(C(=O)OCc2ccc(C#N)cc2)cc1	-4%	u	-12%
O=C(COC(=O)CNC(=O)c1ccc(Cl)cc1)Nc1ccc(Cl)cc1C(F)(F)F	0%	-10	10%
COc1cc(OC)cc(C(=O)N[C@H](C(=O)NCc2ccco2)C(C)C)c1	x	x	7%
COc1ccc(O[C@H]2C=C[C@@H](c3ccccc3)O[C@H]2CO/N=C(/C)CCC(=O)OC[C@@H]2O[C@H](c3ccccc3)C=C[C@@H]2Oc2ccc(OC)cc2)cc1	x	x	7%[13.5 µM]
NC(=O)CS(=O)(=O)c1nc2ccccc2n1Cc1ccccn1	x	x	-2%
CCOC(=O)C1(CCCc2ccccc2)CCN(C(=O)C2=C(C)OCCO2)CC1	x	x	3.2µM*
Cc1ccc(CNc2ncc(-c3ccc4c(c3)OCO4)n2C)cc1	-19%	u	16µM*
Cc1cc(C)nc(N/N=C/C=C/c2ccccc2)n1	-17%	-104*	-13%
O=c1cc(CNc2ccc(Br)cc2)nc2sccn12	-6%	-21	14%
COc1ccc(N=C(NN)c2ccc3ccccc3n2)cc1	u	-14	u
SMILES	HPGD block	PNC inhibitor	ALDH1A1 block
Cc1cccc(OC(=O)n2c(=S)oc3cc(Cl)ccc32)c1	-19%	7	3.5µM*
COc1ccc(C2C(CC(=O)O)=C(O)C(=O)N2c2ccccc2)cc1 (configuration not stated)	-23%	u	18µM*
O=Nc1ccc(NOC(=O)c2ccc(Br)cc2)cc1	-7%	53	6%
COc1ccc(C(=O)C2CCCN(Cc3ccc(C#CCCO)cc3)C2)c(OC)c1 (configuration not stated)	x	x	4%
COC(=O)N1CCC2(CC1)CN(C(=O)Nc1ccccc1)C2	-13%	x	-3%
Cc1ccc2oc(-c3ccccc3C(=O)O)cc(=O)c2c1	-28%	-9	-3%
Cc1cc(-c2nnc(CCC(=O)N(C)Cc3cccc4ccccc34)o2)no1	x	x	14%
CC(=O)Nc1ccc(C(=O)OCC(=O)Nc2ccc(N3CCOCC3)cc2)cc1	x	x	18µM*
COc1ccc(CN2C(=O)c3cccnc3C2Nc2ccc(OC)c(Cl)c2)cc1 (configuration not stated)	-29%	-5	-4%
CN(C)S(=O)(=O)c1cc(NC(=O)CN2CCN(c3ccc(O)cc3)CC2)ccc1Cl	x	x	13µM*
COc1ccc(C(=O)Nc2ccc(S(=O)(=O)Nc3cc(C)nc(C)n3)cc2)c(OC)c1	-30%	5	u
COc1ccc(CN2C(=O)/C(=C/c3ccncc3)SC2=S)cc1	-20%	u	10µM*
COC(=O)c1ccc(C(NC(=O)OCc2ccccc2)/C(F)=C/[C@@H](C)C(=O)NCc2nc3ccccc3s2)cc1 (some centres not stated)	-13%	x	5%
OCC1(CCc2ccccc2)CCN(Cc2cc(F)ccc2-n2cccn2)CC1	x	x	-9%
COc1ccc(OC(C)C(=O)N2CCC(C)CC2)cc1 (configuration not stated)	u	13	3%
